40 molecules from PubChem BioAssay (Tox21) can be followed below.

Inconclusive results are not listed. Values without a mark were called inactive. The source made the active and inactive calls. Calls follow the shape of the dose curve; as a rule, active = well fitted activation curve with a large enough effect in the signal ratio in the repeat runs (not every such curve was filed as active); inconclusive = weak or mixed curves; inactive = flat fitted curve, though single readings scatter; the % refers to the signal ratio.
% is scaled to controls: 0 for no effect and ±100 for the full control effect.

A short description of the assay: qHTS assay to identify small molecule agonists of the TGF-beta/Smad signaling pathway (AID 1346859). As to conditions: SBE-bla HEK293T, TGF-beta/Smad beta-lactamase reporter, 5 h; series mostly up to 76.8 µM; activation: at the top concentration. The source says:
U.S. Tox21 Program National Center for Advancing Translational Sciences [NCATS] NIH Chemical Genomics Center [NCGC] U.S. Environmental Protection Agency [EPA] National Institutes of Environmental Health Sciences [NIEHS] National Toxicology Program [NTP] U.S. Food and Drug Administration [FDA] Tox21 Assay Overview: Transforming growth factor beta (TGF-beta) superfamily consists of a large number of structurally related dimeric proteins that act as hormones or local mediators in regulating a wide range of biological functions. This superfamily includes TGF-betas themselves, the bone morphogenetic proteins (BMPs) and the activins. These ligands induce oligomerization of serine/threonine receptor kinases and phosphorylate the cytoplasmic signaling molecules of Smad protein family. CellSensor SBE-bla HEK 293T cell line (Life Technologies, Carlsbad, CA), responsive to TGF-beta was used to screen Tox21 10K compound library for identification of agonists/antagonists of the Smad signaling pathway. This cell line contains a beta-lactamase reporter gene under control of the Smad binding element (SBE) stably integrated into HEK 293T cells.
Tox21 Assay Protocol Summary: SBE-bla HEK 293T cells were dispensed at 4,000/well in 6 uL of assay medium into black wall/clear-bottom 1536-well plates using a Multidrop Combi (ThermoFisher Scientific, Waltham, MA) dispenser. After the assay plates were incubated at 37 C and 5% CO2 for an overnight, 23 nL of compounds dissolved in DMSO, positive controls or DMSO only was transferred to the assay plate by a Pintool station (Kalypsys, San Diego, CA). The assay plates were incubated at 37 C and 5% CO2 for 5 hr. One uL of LiveBLAzer B/G FRET substrate (Life Technologies) was added using a Flying Reagent Dispenser (Aurora Discovery, San Diego, CA) and the plates were incubated at room temperature for 2 hr. Fluorescence intensity (405 nm excitation, 460 nm and 530 nm emissions) was measured using an Envision plate reader (PerkinElmer, Shelton, CT).
As for `O=[N+]([O-])c1cc(Cl)c(Cl)cc1Cl`, the “activation” value is -1.79%.

Turning to `Cc1ccc2c(C)cccc2c1`, the “activation” value was 2.26%.

In the case of `CCOP(=S)(OCC)Oc1ccc(S(C)=O)cc1` (stereo not given), the “activation” value was 0.615%.

For `CCC1(C2=NCCN2)Cc2ccccc2O1` (stereo not given), the “activation” value was 1.8% [at 35.3 µM]. As for `CC(C)[C@@H](C(=O)O[C@@H](C#N)c1cccc(Oc2ccccc2)c1)c1ccc(Cl)cc1`, the call was inactive. On to `CCCN(CCC)C(=O)Cc1c(-c2ccc(Cl)cc2)nc2ccc(Cl)cn12`, for which the “activation” value was -3.27% [at 35.3 µM]. Still for that read-out and setting: the same measure for `Oc1cccc(Cl)c1`: -2.26%.

Regarding `CC(Cl)C(=O)O` (stereo not given), the “activation” value is -2.31%. Regarding `OCC1CO1` (stereo not given), the result was inactive. For the molecule `CC[N+]1(CCOC(=O)C(O)(c2ccccc2)c2ccccc2)CCCCC1`, the “activation” value was -0.0633% [at 35.3 µM]. The same measure, in the same setting: with `Cc1ncc(C[n+]2csc(CCO)c2C)c(N)n1` the figure was 0.0171%; with `C1CCNCC1`, -6.51%; with `C=CCSSCC=C`, 0.522%. Still for that read-out and setting: with `[Cl-].[Cl-].[Hg+2]` the figure was 1.15%. Still for that read-out and setting: the same measure for `CCOP(=S)(S)OCC`: 1.39%. For the molecule `COC(=O)C1(O)c2ccccc2-c2ccccc21`, the “activation” value is -0.264%. Still for that read-out and setting: the same measure for `CC(=O)OC(c1ccccc1)C(Cl)(Cl)Cl` (stereo not given): 0.24%.

With `CC1(C)[C@H](C(=O)O[C@H](C#N)c2cccc(Oc3ccccc3)c2)[C@@H]1C=C(Br)Br`, the call was inactive. Consider `O=C(NCNC(=O)NC1C(=O)NC(=O)N1CO)NC1C(=O)NC(=O)N1CO` (stereo not given), for which the “activation” value was 0.653%. Still for that read-out and setting: with `CC(Oc1cc(Cl)c(Cl)cc1Cl)C(=O)O` (stereo not given) the figure was -11.2%. On the same count and under the same terms, the same measure for `COC1CC(=C(c2cccs2)c2cccs2)C[N+](C)(C)C1` (stereo not given): 2.37% [at 35.3 µM]; for `CCCCOC(=O)CCC(=O)OCCCC`: 1.06%; for `C=CCc1ccccc1O`: -0.266%. Still for that read-out and setting: the same measure for `CCCCCl`: -0.394%; for `CC(C)(C#N)C(C)(C)C#N`: 0.809%. With `CC(=O)NNc1ccccc1`, the “activation” value is 1.03%. The same measure, in the same setting: with `CCC(=O)O[C@@H]1C=C2CCC3C(CCC4(C)C3CC[C@@H]4OC(=O)CC)C2CC1` (stereo not given in full) the figure was 0.299% [at 35.3 µM]; with `ClCc1ccccc1Cl`, -0.748%; with `C[N+]1(CCF)[C@@H]2CC[C@H]1CC(OC(=O)C(O)(c1ccccc1)c1ccccc1)C2` (stereo not given in full), -3.93% [at 35.3 µM]. In the case of `Nc1ccc2c(c1)Cc1ccccc1-2`, the “activation” value is -2.78%.

Consider `C=CC(=O)OCC`, for which the “activation” value was -4.09%. As for `Clc1ccc(Cl)c(Cl)c1`, the molecule was classed as inactive.

Turning to `C=C(C)C(=O)OCCCCOC(=O)C(=C)C`, the “activation” value is -0.18%. Consider `SCc1ccccc1`, for which the “activation” value is -0.284%. In the case of `Nc1cc(Cl)cc(C(=O)O)c1Cl`, the molecule was classed as inactive.

On to `C[C@H]1O[C@H](OC2[C@@H](O)[C@@H](O)C(O)[C@H](O)[C@H]2O)[C@@H](N)C[C@@H]1N=C(N)C(=O)O` (stereo not given in full), for which the “activation” value is 2.82%. In the case of `CC(C)(C)OOC(C)(C)CCC(C)(C)OOC(C)(C)C`, the “activation” value is 1%. With `Cc1ccc(N)c(C)c1`, the outcome was inactive.

On to `CCOC(=O)C1OC1(C)c1ccccc1` (stereo not given), for which the result was inactive.

As for `CN1C(=O)CN=C(c2ccccc2)c2cc([N+](=O)[O-])ccc21`, the “activation” value is -0.0582% [at 35.3 µM].
